Results on 59 compounds are retold here after PubChem BioAssay AID493191 (Broad Institute, 2011).

The whole screen tested about 1,300 compounds, of which about 330 (25%) were called active. Not all results are given here. Measured potencies and affinities stand elsewhere. A number with no mark means an inactive call. No rule for the calls is given here.

This test can be described thus: growth inhibition of MALME3 cells – cell-based, CellTiter-Glo, cherry-picked, orthogonal assay for MITF inhibitor project, dose response (AID 493191). Conditions: MALME3 melanoma viability, CellTiter-Glo luminescence, 24 h; series mostly up to 35 µM; activity change, negative = inhibition: at the top concentration. (ATP-based viability assays read luminescence as a measure of living cells.)
Regarding `COc1cc(OC)cc(C(=O)Nc2ccc3c(c2)OCCO3)c1`, the “activity change, negative = inhibition” value was -37.2%. For `CCN(C(=O)c1ccco1)c1nc(-c2ccc(OC)cc2)cs1` the value was 1.88%.

`COc1cc2c(cc1O)C(SC)=NC(C)(C)C2`: the “activity change, negative = inhibition” value is -2.97%. On to `CC(C)c1ccc(/C=N/Nc2ccc(C(=O)O)cc2)cc1`, for which the “activity change, negative = inhibition” value is 5.55%. For `CCN1c2ccccc2NC2C1C(C(C)=O)C(=O)N2c1ccc(Cl)cc1` (centres undefined) the value was -8.47%.

For the compound `Cc1nc(NCCOc2ccccc2)sc1C(=O)Nc1ccccc1`, the “activity change, negative = inhibition” value was -14.8%. `CCOC(=O)c1sc(-c2ccccc2)cc1N`: the “activity change, negative = inhibition” value is -45.5%. For `CCOC(=O)c1c(C)[nH]c(C)c1C(=O)COC(=O)c1ccc([N+](=O)[O-])s1`, the “activity change, negative = inhibition” value was -39.1%. Take `COc1ccc(C)cc1Nc1nc(N)c2cc(OC)c(OC)cc2n1`: the “activity change, negative = inhibition” value was 10.8%. For `CC(C)CC(=O)NC(c1cccs1)c1ccc2cccnc2c1O` (centres undefined) the value was -25.5%; for `N/C(=N\OC(=O)c1ccncc1)c1cccc([N+](=O)[O-])c1`, 2.54%; for `Cc1c(C#N)c(NC(=O)CCl)n(Cc2ccccc2)c1C`, -33.6%.

As to `Cc1ccc(OCC(=O)Nc2ccccc2F)cc1`, the “activity change, negative = inhibition” value is 2.26%. For `Fc1cccc(Cl)c1CSc1nnc(-c2ccncc2)o1` the value was 7.71%; for `CC(=O)N/C(N)=N/c1nc(=O)c2ccccc2s1`, 1.17%; for `NC(=O)c1c(NC(=O)c2cccnc2)sc2c1CCCCC2`, 4.25%. Turning to `CCOc1ccc(N/C=C/C(=O)c2ccc(OC)c(OC)c2)cc1`, the “activity change, negative = inhibition” value was -6.29%. In the case of `OCCNc1c2ccccc2nc2ccccc12` it was -5.45%; in that of `Clc1ccc(-c2noc(CN3CCOCC3)n2)cc1`, 6.68%. In the case of `NNC(=O)Cn1c(SCc2ccccc2)nc2ccccc21` it was 5.17%; in that of `COc1ccc(N/C=C\C(=O)c2ccc3ccccc3c2)cc1`, 1.62%. Turning to `O=C(Nc1ccc([N+](=O)[O-])cc1)c1ccccc1`, the “activity change, negative = inhibition” value was 11.7%. For `COc1ccc(-c2csc(Nc3ccccn3)n2)cc1OC` the value was -15.7%; for `Cc1ccccc1NCc1nc2ccccc2n1C`, -24.4%. For `O=C(c1cc2ccccc2oc1=O)N1CCN(c2ncccn2)CC1` the value was -25.8%; for `N#C/C(=C\c1ccc(OCc2ccc(C(=O)O)cc2)cc1)C(=O)N1CCOCC1`, -7.69%. For `N#Cc1nc(/C=C/c2ccccc2)oc1NCCCN1CCOCC1` the value was -3.05%; for `CCN1CCN(c2ccc(Nc3ccnc4ccccc34)cc2)CC1`, -36%; for `CCn1c(C)cc(C(=O)CN2C(=O)c3ccccc3S2(=O)=O)c1C`, 8.52%. As to `Cc1ccc(SCc2cn3cc(Cl)ccc3n2)cc1`, the “activity change, negative = inhibition” value was -21.6%.

Regarding `Cc1ccc(-c2c[n+](Cc3cccc(Cl)c3)c3n2CCC3)cc1`, the “activity change, negative = inhibition” value was -10.3%. For `CCN(CC(=O)Nc1ccc2c(c1)OCCO2)C(=O)c1ccc([N+](=O)[O-])s1` the value was 2.27%. For `CC(OC(=O)c1ccc([N+](=O)[O-])s1)C(=O)NC1CCCCC1C` (centres undefined) the value was -15%; for `CCOC(=O)Cn1c(=NC(=O)c2ccc([N+](=O)[O-])s2)sc2ccccc21`, -16.7%.

Regarding `O=[N+]([O-])c1ccc(/C=N/n2c(CO)nc3ccccc32)s1`, the “activity change, negative = inhibition” value was -47.3%. Regarding `Nc1nc2ccccc2n1/N=C/c1ccc(-c2ccccc2)o1`, the “activity change, negative = inhibition” value is -1.36%. In the case of `C=CCn1c(C)cc(C(=O)CN2C(=O)c3ccccc3S2(=O)=O)c1C` it was 8.23%. As to `Cn1c(/C=C/c2cccc([N+](=O)[O-])c2)c([N+](=O)[O-])c(=O)n(C)c1=O`, the “activity change, negative = inhibition” value is -1.13%. Turning to `Nc1ccc(-c2cc3ccccc3c(=O)o2)cc1`, the “activity change, negative = inhibition” value was -6.34%.

Regarding `Cn1c(COc2ccccc2Br)nc2ccccc21`, the “activity change, negative = inhibition” value was -8.31%. On to `O=C(CN1CCCCC1)Nc1scc2c1c(=O)oc1ccccc12`, for which the “activity change, negative = inhibition” value was 9.74%. For `CCc1ccc(-c2cc(C(=O)Nn3cnnc3)c3ccccc3n2)cc1`, the “activity change, negative = inhibition” value was -34.7%. For `O=C(Nc1ccccc1N1CCOCC1)c1ccc([N+](=O)[O-])o1`, the “activity change, negative = inhibition” value was -33%. Turning to `Cc1cn(CCC(=O)Nc2ccccc2N2CCOCC2)c2ccccc12`, the “activity change, negative = inhibition” value was 0.439%. For `FC(F)(F)Oc1ccc(-c2cn3cccnc3n2)cc1` the value was 9.48%. For `CCN(CCO)c1ccc(N=Nc2cc(C)[nH]n2)cc1` the value was 1.47%; for `COc1cc(/C=C/C(=O)c2ccc3c(c2)OCCO3)cc(Br)c1OCC(=O)N(C)C`, -25.1%. `COCc1cc(C)nc2sc(C(=O)Nc3ccc(OC)cc3)c(N)c12`: the “activity change, negative = inhibition” value is 18%.

For `Cc1cc(C)c2nc(N3CCC(C(=O)NCCCN4CC(C)CC(C)C4)CC3)sc2c1` (centres undefined), the “activity change, negative = inhibition” value was -1.77%. On to `Cc1ccccc1-c1nc(CN2CCC(C(=O)NCCCN3CCCC(C)C3)CC2)c(C)o1` (centres undefined), for which the “activity change, negative = inhibition” value is -24.7%. On to `COc1cc(-c2nnc(-c3ccco3)o2)ccc1OCc1ccccc1`, for which the “activity change, negative = inhibition” value was 2.69%.

Take `COc1ccc(-c2nc(-c3ccccc3OC)no2)cc1OC`: the “activity change, negative = inhibition” value was 10.9%. Take `COc1ccc(-c2nc3n(c2C)Cc2ccccc2-3)cc1`: the “activity change, negative = inhibition” value is -13.5%. Turning to `Cn1nnnc1Sc1ncnc2scc(-c3ccc[nH]3)c12`, the “activity change, negative = inhibition” value is -24.7%. For `S=c1[nH]nc(-c2ccco2)n1/N=C/C(Cl)=C/c1ccccc1` the value was -8.95%; for `O=C(Nc1ccc(-c2nc3ncccc3o2)cc1)c1ccc([N+](=O)[O-])o1`, -49.7%. As for `O=C(Nc1ccccc1Cl)c1cc(=O)c2ccccc2o1`, the “activity change, negative = inhibition” value was 1.46%. Regarding `Cc1ccc2nc(-c3cccnc3)oc2c1`, the “activity change, negative = inhibition” value is -3.42%. In the case of `Oc1cc(NCc2cccnc2)ccc1-c1nc2ccccc2o1` it was -0.708%.
